Hits are enriched below; roughly 1.5% of the tested compounds scored in any of these assays.
Coupling enz – coupling enzyme interference in Giardia aldolase counter-screen; coupling enzyme system counterscreen, AmpLite Red fluorescence; activity change, negative = inhibition, % at 58.2 µM, hits read low; actives 0.67% (n = 290,000); AID 2472; in the data active = activity change below about -30%
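Compounds tested against the coupling enzymes alone at 57.5 uM final; readout was AmpLite Red fluorescence (525/598 nm) after 20 min at RT.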
PI4K2A inh – PI4K2A (human) kinase inhibition. Q9BTU6. purified PI4K2A, ADP-Glo luminescence, 1 h; active compounds read low. activity change, negative = inhibition, % at 76.9 µM. actives 0.13% (n = 420,000). AID 1346378; in the data active = activity change below about -50%; inconclusive = mostly about -30% to -49%;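 also: -100% = wells without enzyme as full effect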
Target sequence (Q9BTU6 whole entry, looked up): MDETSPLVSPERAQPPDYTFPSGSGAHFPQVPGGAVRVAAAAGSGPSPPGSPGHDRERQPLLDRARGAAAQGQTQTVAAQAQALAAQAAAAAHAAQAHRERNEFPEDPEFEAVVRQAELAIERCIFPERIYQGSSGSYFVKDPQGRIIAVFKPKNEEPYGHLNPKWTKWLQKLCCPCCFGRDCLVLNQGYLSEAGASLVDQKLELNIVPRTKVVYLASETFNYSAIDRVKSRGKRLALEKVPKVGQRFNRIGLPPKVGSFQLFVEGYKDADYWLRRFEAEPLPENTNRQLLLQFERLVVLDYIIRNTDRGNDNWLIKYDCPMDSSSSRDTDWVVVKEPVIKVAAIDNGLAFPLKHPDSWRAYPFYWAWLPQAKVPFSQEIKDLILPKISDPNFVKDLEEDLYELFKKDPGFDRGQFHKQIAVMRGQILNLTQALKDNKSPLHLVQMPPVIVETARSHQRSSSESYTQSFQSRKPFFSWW
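Compounds are screened against recombinant PI4K2A using PI as substrate and ATP, the latter dispensed at 300 microM. Reactions run one hour at ambient temperature before ADP-Glo detection; full inhibition defined by wells lacking enzyme.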
GALK inhibitor – inhibitors of human galactokinase | AID 1868 | P51570 | Purified GALK, Kinase-Glo residual ATP luminescence | actives 0.007% (n = 270,000) | Potency, µM (doses to about 57.5 µM), for the others: at the highest dose activity change, negative = inhibition, actives largely listed as inhibitors; also: potency is read from the fitted curve at half-maximal effect
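Human GALK (5 nM) with 35 uM ATP and 100 uM galactose in 20 mM HEPES pH 8.0, 5 mM MgCl2, 60 mM NaCl, 1 mM DTT, 0.01% BSA. After 1 h at room temperature, leftover ATP was read by Kinase-Glo Plus luminescence.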
rTrxR1 inhibitor – rat TrxR1 inhibition; Potency, µM (doses to about 114 µM), for the others: at the highest dose activity change, negative = inhibition, actives largely listed as inhibitors; actives 1% (n = 390,000); recombinant rTrxR1, NADPH fluorescence consumption, selenite substrate; also: potency is read from the fitted curve at half-maximal effect; nearly all actives have a fitted effect of over 65% in size
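Rat TrxR1 (90 nM in the dispensed reagent) was pre-reduced with 400 uM NADPH for 5 min at room temperature, then incubated with compound for 15 min. After 400 uM selenite was added, NADPH fluorescence (Ex 340/Em 450 nm) was followed for 8 min.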
TrxR1 substrate – substrates of rat thioredoxin reductase 1; O89049; purified TrxR1 substrate turnover, NADPH consumption readout; Potency, µM (titrated, usually from 114 µM), inactives show at the highest dose activity change, negative = substrate turnover; actives 0.01% (n = 390,000); also: potency is read from the fitted curve at half-maximal effect; nearly all actives have a fitted effect of over 50% in size
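Rat TrxR1, dispensed at 90 nM, was prereduced with 400 uM NADPH (final) for 5 min at ~22 deg C, then incubated with compound 15 min before 400 uM selenite. A first-read NADPH fluorescence drop versus no-compound background flagged substrates.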
Giardia kill – Giardia lamblia killing; Giardia lamblia trophozoite viability; activity change, % at 7.66 µM, hits read low; actives 0.15% (n = 340,000); in the data active = activity change below about -80%; inconclusive = between about -30% and that limit;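 also: parasites exposed to compound for two days anaerobically before the ATP read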
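Trophozoite viability was measured as ATP-dependent luminescence, read 15-30 min after reagent addition. Before that, parasites at 100 cells/well were exposed to compounds for 48 h, anaerobically, at 37 deg C.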
* marks the source's active call; other numbers are inactive results; i = inactive; ? = inconclusive; . = not tested or not shown; ! = a repeat was not active; [ ] = another dose, or the depositor's remark. Unless noted, calls follow the shape of the dose curve; as a rule, active = well fitted curve in the direction sought with a large enough effect; inconclusive = small, poorly fitted or top-dose-only effect, or another doubt; inactive = no such curve, though single readings can be large; an effect the other way counts as inactive or inconclusive. Unless noted, % is scaled to controls: 0 for no effect and ±100 for the full control effect.

SMILES	Coupling enz	PI4K2A inh	GALK inhibitor	rTrxR1 inhibitor	TrxR1 substrate	Giardia kill
CC(=O)OCC1=C(C(=O)O)N2C(=O)[C@@H](NC(=O)CCC[C@@H](N)C(=O)O)[C@H]2SC1	.	-18	.	-13%[57.1 µM]	-3%[57.1 µM]	.
Cc1ccc(NC(=O)COC(=O)/C=C/c2ccco2)cc1S(=O)(=O)N(C)C	-2	2	-1%	40µM*	-3%	-11
CC(C)N1CCN(c2ccc(O)cc2)CC1	-51*	-7	3%	-17%	5%	4
O=C(Oc1ccc([N+](=O)[O-])cc1)N1CCN(/[N+]([O-])=N/Oc2ccc([N+](=O)[O-])cc2[N+](=O)[O-])CC1	.	.	.	?	6%	.
CCCCCn1c(N)c(C(=O)NCc2cccs2)c2nc3ccccc3nc21	-17	0	-1%	82%	88%	5
CCOP(=S)(OCC)OCCSCC	3	.	.	.	.	.
CC[N+]1(CC)CCC(OC(=O)C(O)(c2ccccc2)c2ccccc2)C1 (stereo not drawn)	.	2	.	.	.	.
O=C1NC(=S)NC(=O)C1=Cc1cccn1-c1ccc(O)cc1	0	?	-9%	20µM*	1%	-3
CCCC(Cn1cncn1)c1ccc(Cl)cc1Cl (stereo not drawn)	-1	.	.	.	.	.
NC(Cc1cc(O)c(O)cc1O)C(=O)O (stereo not drawn)	.	-80*	.	11µM*	9%[57.1 µM]	.
O=[N+]([O-])c1ccc2nc(N3CCNCC3)ccc2c1	.	7	.	79µM*!	5%[57.1 µM]	-9
CCO/N=C(\CC)C1=C(O)CC(c2c(C)cc(C)cc2C)CC1=O (stereo not drawn)	.	i	.	.	.	.
CN(C)c1ccc(/C=C/C=C/c2sc3ccccc3[n+]2C)cc1	-1	-27	-1%	0%	4%	-3
Cc1cc(C=C2C(=O)N(C)C(=S)N(C)C2=O)c(C)n1-c1ccncc1	-2	-1	-2%	?	3%	-5
O=C1C=Cc2ccccc2C1=O	-82*	.	4%	.	.	.
C[C@H](N)C(=O)c1ccccc1	.	i	.	.	.	.
CC(C)OC(=O)C(O)(c1ccc(Cl)cc1)c1ccc(Cl)cc1	0	.	.	.	.	.
O=C(O)CCn1cc(C=C2C(=O)NC(=S)NC2=O)c(-c2ccccc2)n1	9	-13	0%	?	5%[57.1 µM]	4
C=CCN1C(=O)NC(=O)/C(=C/c2cnc(SC)nc2)C1=O	0	-9	-1%	14µM*	10%[57.1 µM]	7
Cc1cc(C)cc(N2C(=O)NC(=O)/C(=C\c3cccn3-c3ccccc3)C2=O)c1	2	-28	-2%	-31%	-9%	-6
COC(=O)C1C(O)C(C)C(O)C(C)/C=C\C=C(/C)C(=O)Nc2c(C)c(OC(C)=O)c3c(c2O)C(=O)C(C)=C2OCOC(=C23)/C(C)=C/C(C)(O)C(O)C(C)C1O (stereo not drawn)	-30*	-8	3%	-4%	-18%	-2
N#CC(C#N)=NNc1ccc(-n2ccc(C(F)(F)F)n2)cc1	11	-7	.	20µM*	-6%	13
COc1ccc(N2C(=O)NC(=O)/C(=C/c3ccc(N4CCOCC4)cc3)C2=O)cc1	2	.	0%	.	.	.
CN1CCN(c2ccc([N+](=O)[O-])c(NCC3CCCO3)c2)CC1 (stereo not drawn)	-31*	10	0%	-5%	-10%	10
Cc1ccnc(-n2c(C)cc(C=C3C(=O)N(C)C(=S)N(C)C3=O)c2C)c1	6	-3	2%	18µM*	-8%	9
SMILES	Coupling enz	PI4K2A inh	GALK inhibitor	rTrxR1 inhibitor	TrxR1 substrate	Giardia kill
Cn1c(O)c(C(c2ccccn2)c2c(O)n(C)c(=S)n(C)c2=O)c(=O)n(C)c1=S	5	-28	.	-28%	-13%	-18
CN(C)c1ccc(/C=C/c2cc[n+](C)c3ccccc23)cc1	-42*	?	1%	?	5%[11.4 µM]	-5
Cc1ccccc1-n1c(O)c(C(c2ccncc2)c2c(O)n(-c3ccccc3C)c(=O)[nH]c2=O)c(=O)[nH]c1=O	2	-1	-2%	14µM*	5%[57.1 µM]	-2
Cc1ccc(-c2n[nH]c(=S)n2-c2ccccc2)cc1	0	-4	-2%	?	-6%[57.1 µM]	-11
NCCc1cc(O)c(O)cc1O	-57*	?	.	56µM*	-9%	-4
CCOC(=O)Nc1ccc(NCc2ccc(F)cc2)nc1N	.	?	.	11µM*	28%[57.1 µM]	4
CNC(=S)S	3	.	.	.	.	.
Cc1ccc(C(c2nnnn2Cc2ccccc2)N2CC=C(c3ccc(F)cc3)CC2)cc1 (stereo not drawn)	0	0	-2%	9%	6%	-90*
OCC(Br)(Br)Br	3	.	.	.	.	.
COc1cc2c(cc1OC)-c1c(OC)c(OC)cc3c1C(C2)N(C)CC3 (stereo not drawn)	-42*	-9	-1%	-1%	16%	-7
c1ccc(CCN2CCCCC2)cc1	.	.	.	12%	9%	.
O=C(O)CCn1cc(C=C2C(=O)NC(=S)NC2=O)c(-c2cc3ccccc3oc2=O)n1	4	-8	-3%	7.1µM*	3%	-12
Cc1ccc(Cl)cc1N1CCN(C(=O)c2cn(CC(C)C)c(=O)c3c2c2ccccc2n3C)CC1	.	5	.	38%	31%	.
COc1ccc(/C=C2/C(=O)NC(=S)N(C3CC3)C2=O)cc1CN1C(=O)c2ccccc2C1=O	2	-8	0%	?	-1%	7
CC(=NCc1ccco1)c1c(O)n(-c2ccccc2C)c(=O)[nH]c1=O	3	-3	6%	?	1%[57.1 µM]	33
COc1cc2c(cc1O)[C@H]1Cc3ccc(OC)c(O)c3CN1CC2	-38*	.	.	.	.	.
O=C1OC(CCN2CCCCC2)OC1(c1ccccc1)c1ccccc1 (stereo not drawn)	.	-3	.	.	.	.
COc1ccc(N2C(=O)NC(=O)/C(=C\c3ccc([N+](=O)[O-])s3)C2=O)cc1	-12	0	3%	25µM*	-3%[57.1 µM]	-5
CCCC[C@@H](C)[C@@H](OC(=O)C[C@@H](CC(=O)O)C(=O)O)[C@H](C[C@@H](C)CCCCCC[C@@H](O)C[C@H](O)[C@H](C)N)OC(=O)C[C@@H](CC(=O)O)C(=O)O	9	.	.	.	.	.
O=C1NC(=O)N(c2ccccc2)C(=O)/C1=C/c1ccoc1	1	-11	3%	?	-4%[57.1 µM]	36

From PubChem
